Screens (PubChem BioAssay)
tim23-1 inh – growth inhibitors of tim23-1 mutant yeast | S. cerevisiae tim23-1 growth, BacTiter-Glo luminescence, 24 h | inhibition, % at 20 µM | 330,000 tested, 1.3% active;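 active means growth inhibition of the mutant yeast at or above 50%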;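 further: temperature-sensitive mutant grown at 25 °C; plate controls were DMSO-treated mutant yeast for no effect and medium wells lacking yeast for full effect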
tim10-1 inh – tim10-1 yeast growth inhibition; inhibition, % at 20 µM; S. cerevisiae tim10-1 ts strain growth, BacTiter-Glo, 24 h; 330,000 tested, 2.2% active;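 active means inhibition of at least 40%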;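 further: mutant grown at 25 °C; 0% = DMSO wells with yeast and 100% = wells holding no yeast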
EBI2 block – blocks human EBI2 receptor beta-arrestin signaling; 360,000 tested, 0.81% active; EBI2 beta-arrestin recruitment, luminescence, 7a,25-OHC stimulated; inhibition, % at 5 µM; AID 651636; P32249; in the data active means inhibition above about 38%;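 further: enzyme fragment complementation signal reports receptor beta-arrestin coupling in cells; 0% = agonist plus DMSO wells and 100% = wells without agonist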
Target sequence (P32249 whole entry, looked up, the tested form may be a part): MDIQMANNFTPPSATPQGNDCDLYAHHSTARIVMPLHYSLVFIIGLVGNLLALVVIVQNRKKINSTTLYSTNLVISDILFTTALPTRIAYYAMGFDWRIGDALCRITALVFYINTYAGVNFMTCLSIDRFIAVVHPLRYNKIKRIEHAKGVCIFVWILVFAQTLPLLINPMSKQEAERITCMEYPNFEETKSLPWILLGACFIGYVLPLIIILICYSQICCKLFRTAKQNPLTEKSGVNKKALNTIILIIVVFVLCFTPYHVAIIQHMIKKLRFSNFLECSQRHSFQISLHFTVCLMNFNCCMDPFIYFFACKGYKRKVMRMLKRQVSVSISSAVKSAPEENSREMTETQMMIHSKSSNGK
SKKanGAS inh – blocks kanamycin growth of S. pyogenes SKKanGAS strain; BacTiter-Glo, 6 h; 300,000 tested, 1.3% active; inhibition, % at 7.5 µM;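 active means mean replicate score, as percent of positive control median, at least 50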;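 further: strain carries kanamycin resistance gene driven by streptokinase promoter and grows in 40 µg/ml kanamycin; loss of luminescence reflects streptokinase promoter inhibition or plain growth inhibition; 0% = median of DMSO wells and 100% = positive control at its reference dose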
TIM10 inh – inhibits growth of TIM10 yeast strain | S. cerevisiae TIM10 strain growth, BacTiter-Glo luminescence, 24 h | AID 463195 | 330,000 tested, 1.4% active | inhibition, % at 10 µM;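 active means inhibition of 40% or more at the single tested concentration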;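 further: wild-type TIM10 isogenic control strain grown at permissive 25 °C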
PfHsp90 set2 – inhibits growth of yeast expressing Plasmodium falciparum Hsp90; inhibition, % at 9.4 µM; AID 504621; S. cerevisiae expressing PfHsp90, BacTiter-Glo ATP, 48 h; yeast lacking PDR1 and PDR3 efflux regulators; 310,000 tested, 0.32% active;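 active means every replicate shows inhibition above about 80%, whatever the replicate mean, limit read from the data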;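 further: 0% = DMSO neutral controls and 100% = 20 µM radicicol positive controls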
tim10-1 confirm – tim10-1 yeast growth inhibition, confirmed; 7,400 tested, 56% active; shares compounds with tim10-1 inh; AID 463213; inhibition, % at 20 µM; S. cerevisiae tim10-1 ts strain growth, BacTiter-Glo, 24 h;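 active means inhibition of yeast growth at or above a set limit in either of two repeat tests at 20 µM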;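 further: tim10-1 mutant grown at permissive 25 °C to find synthetic lethal compounds; 0% = DMSO yeast wells and 100% = medium wells without yeast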
tim10 confirm – confirmation of TIM10 yeast growth inhibitors. shares compounds with TIM10 inh. inhibition, % at 10 µM. AID 463215. S. cerevisiae tim10 strain growth, BacTiter-Glo luminescence, 24 h. 4,600 tested, 63% active;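 active means inhibition of yeast growth at or above a set limit in either of two replicates at 10 µM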;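 further: this counterscreen used the strain with wild-type TIM10; 0% = yeast with DMSO and 100% = medium wells lacking yeast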
tim23-1 confirm – tim23-1 yeast growth inhibition, confirmed | shares compounds with tim23-1 inh | inhibition, % at 20 µM | S. cerevisiae tim23-1 growth, BacTiter-Glo luminescence, 24 h | 4,400 tested, 83% active | AID 463218;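 active means inhibition above about 39% in either of two replicate wells at 20 µM, limit read from the data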;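 further: temperature-sensitive tim23-1 mutant grown at 25 °C; 0% = DMSO wells with yeast and 100% = medium wells without yeast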
Numbers without * were called inactive. The list is not random: actives were taken first. Their share in the collection is about 4.7%.

`Cc1ccc(C)c(NC(=S)NNc2ccc(F)cc2F)c1` gave tim23-1 inh 58.1*, tim10-1 inh 47.2*, EBI2 block 2.6, SKKanGAS inh 7.9, TIM10 inh 13.3, PfHsp90 set2 -6.8, tim10-1 confirm 42.4* and tim23-1 confirm 56.6*.
For O=C(CSc1ccc(-c2ccccn2)nn1)c1ccc(F)cc1 the results were tim23-1 inh 17.2, tim10-1 inh -0.4, EBI2 block -4.3, SKKanGAS inh -6.2, TIM10 inh 14.7 and PfHsp90 set2 -46.1.
`Cc1ccc(SCc2[nH]nc3c2C(c2ccco2)C(C#N)=C(N)O3)cc1` (configuration not stated) gave tim23-1 inh 68.2*, tim10-1 inh 70.8*, EBI2 block -24.2, SKKanGAS inh 23.3, TIM10 inh 37.7, PfHsp90 set2 -8.1, tim10-1 confirm 55.0* and tim23-1 confirm 50.5*.
Screening CCCCc1c(C)c(C#N)c2nc3ccccc3n2c1NCCN(C)C returned tim23-1 inh 65.3*, tim10-1 inh 57.2*, EBI2 block -2.7, SKKanGAS inh -6.6, TIM10 inh 51.9*, PfHsp90 set2 17.7, tim10-1 confirm 63.0*, tim10 confirm 37.2* and tim23-1 confirm 68.8*.
Screening O=P(CCCO)(Cc1ccccc1)Cc1ccccc1 returned tim23-1 inh 20.8, tim10-1 inh 4.5, EBI2 block -13.1, SKKanGAS inh -0.6, TIM10 inh -0.7 and PfHsp90 set2 -2.2.
`Oc1c(Br)cc(Br)cc1C=NCc1ccccc1` gave tim23-1 inh 84.9*, tim10-1 inh 55.3*, EBI2 block 2.7, SKKanGAS inh 27.6, TIM10 inh 58.6*, PfHsp90 set2 95.8*, tim10-1 confirm 39.5*, tim10 confirm 32.6* and tim23-1 confirm 90.1*.
For CC(NC(=O)Cc1ccsc1)c1ccc(Cl)cc1Cl (configuration not stated) the results were tim23-1 inh 13.4, tim10-1 inh 19.0, EBI2 block 3.5, SKKanGAS inh -0.9, TIM10 inh 17.3 and PfHsp90 set2 -0.8.
For COc1cccc(C(=O)Oc2ccc3ccc(O)cc3c2)c1 the results were tim23-1 inh 56.6*, tim10-1 inh 42.6*, SKKanGAS inh -3.0, TIM10 inh 33.9, tim10-1 confirm 38.0* and tim23-1 confirm 53.8*.
Cc1cccc(N2CCN(S(=O)(=O)c3ccc4c(c3)CCCN4C(=O)C3CCC3)CC2C)c1 (configuration not stated) was read as tim23-1 inh 29.9, tim10-1 inh 32.6, EBI2 block 24.1, SKKanGAS inh 10.5, TIM10 inh 17.9 and PfHsp90 set2 0.9.
CCN1N=C(c2ccccc2)Cn2c1nc1ccccc12 was read as tim23-1 inh 51.9*, tim10-1 inh 42.5*, EBI2 block 6.0, SKKanGAS inh -6.0, TIM10 inh 27.6, PfHsp90 set2 -77.5, tim10-1 confirm 44.2* and tim23-1 confirm 46.0*.
COc1ccc(C(=O)COc2ccc(C(C)=O)cc2OC)cc1OC was read as EBI2 block -2.5 and PfHsp90 set2 7.5.
O=C(NC(=S)N1CCN(Cc2ccc3c(c2)OCO3)CC1)c1cccc(Br)c1 was read as tim23-1 inh 53.6*, tim10-1 inh 51.4*, EBI2 block -1.1, SKKanGAS inh inconclusive, TIM10 inh 55.9*, PfHsp90 set2 -22.8, tim10-1 confirm 34.8*, tim10 confirm 18.0 and tim23-1 confirm 47.5*.
Screening CCOc1ccc(C(=O)N2CCN(c3ccccn3)CC2)cc1 returned tim23-1 inh 16.9, tim10-1 inh 3.1, EBI2 block 14.9, SKKanGAS inh -1.5, TIM10 inh 11.1 and PfHsp90 set2 4.8.
Cc1ccc(S(=O)(=O)C=CS(=O)(=O)c2ccc(C)cc2)cc1 was read as EBI2 block 9.7.
For C[C@H]1[C@@H](Cc2cc(Cl)cc(Cl)c2)N(c2ccccc2)c2ccccc2CN1Cc1ccccc1 the results were EBI2 block 1.0.
For COc1ccc(C/C(N)=N/OC(=O)COc2ccccc2C)cc1 the results were tim23-1 inh 55.3*, tim10-1 inh 50.5*, EBI2 block 5.4, SKKanGAS inh -7.2, TIM10 inh 38.6, PfHsp90 set2 -79.1, tim10-1 confirm 39.0* and tim23-1 confirm 41.3*.
Screening CC(C)C(c1nnnn1C1CCCCC1)N1CCc2ccccc2C1 (configuration not stated) returned tim23-1 inh 28.2, tim10-1 inh 31.6, EBI2 block 5.5, SKKanGAS inh -4.7 and TIM10 inh 25.3.
Cc1ccc(SCc2[nH]nc3c2C(C(C)C)C(C#N)=C(N)O3)cc1 (configuration not stated) was read as tim23-1 inh 12.8, tim10-1 inh 36.6, EBI2 block 0.8, SKKanGAS inh -3.9, TIM10 inh 0.1 and PfHsp90 set2 -7.4.
Screening Cn1nnc(NC(=S)NC(=O)c2cccc3c(Cl)cccc23)n1 returned tim23-1 inh 52.1*, tim10-1 inh 48.7*, EBI2 block 5.3, SKKanGAS inh -14.5, TIM10 inh 10.7, PfHsp90 set2 -35.9, tim10-1 confirm -2.0 and tim23-1 confirm 38.6*.
For CCN(CC)c1nc(OCCNC(=O)Nc2ccccc2)nc(N(CC)CC)n1 the results were tim23-1 inh 61.6*, tim10-1 inh 41.8*, EBI2 block -2.3, SKKanGAS inh 5.1, TIM10 inh 26.5, PfHsp90 set2 -8.6, tim10-1 confirm 34.8* and tim23-1 confirm 49.7*.
For Cn1cc(C=CC(=O)O)c2nccnc21 the results were EBI2 block -3.1.
For Cc1cc(C)c2c(CCl)cc(=O)oc2c1 the results were tim23-1 inh 61.9*, tim10-1 inh 49.2*, EBI2 block -8.0, SKKanGAS inh -2.1, TIM10 inh 42.4*, tim10-1 confirm 40.4*, tim10 confirm 39.6* and tim23-1 confirm 53.0*.
CCOC(=O)N/N=C\c1ccc([N+](=O)[O-])o1 was read as tim23-1 inh 36.1, tim10-1 inh 16.2, EBI2 block -0.6, SKKanGAS inh 7.3, TIM10 inh 7.0 and PfHsp90 set2 -20.7.
